A word on the AC50: it is the midpoint of the concentration-response curve, whichever way the signal moves.

Several values for one entry are separate records, joined by “and”; a condition that tells them apart may be missing. Equal values may be shown once. Records with an inconclusive call do not appear. More than one record can exist for a structure, and the calls need not agree. Activity calls are given as the source filed them. The calls were made as follows: active = hit-call score of the fitted dose curve at least 0.9, where 1 is the maximum; inconclusive = response in the unintended direction; inactive = score below 0.9.

In this experiment the target is Nuclear receptor subfamily 1 group I member 2 (Homo sapiens) (UniProt O75469). The experiment in a line: ATG_PXR_TRANS: Attagene TRANS-FACTORIAL HepG2 Assay for human Pregnane X Receptor (PXR) (AID 2283008). The protocol: ATG_TRANS is a cell-based, multiplexed-readout assay that uses HepG2, a human liver cell line, with measurements taken at 24 hours after chemical dosing in a 24-well plate.ATG_PXR_TRANS is one of 30 assay component(s) measured or calculated from the ATG_TRANS assay. It is designed to make measurements of mRNA induction, a form of inducible reporter, as detected with fluorescence intensity signals by Reverse transcription polymerase chain reaction (RT-PCR) and Capillary electrophoresis technology.Data from the assay component ATG_PXR_TRANS was analyzed into 1 assay endpoint. This assay endpoint, ATG_PXR_TRANS, was analyzed in the positive analysis fitting direction relative to DMSO as the negative control and baseline of activity. Using a type of inducible reporter, measures of mRNA for gain-of-signal activity can be used to understand the reporter gene at the transcription factor-level as they relate to the gene NR1I2. Furthermore, this assay endpoint can be referred to as a primary readout, because this assay has produced multiple assay endpoints where this one serves a reporter gene function. To generalize the intended target to other relatable targets, this assay endpoint is annotated to the nuclear receptor intended target family, where the subfamily is non-steroidal.
Nuclear receptor subfamily 1 group I member 2 (Homo sapiens), sequence (O75469 whole entry, looked up): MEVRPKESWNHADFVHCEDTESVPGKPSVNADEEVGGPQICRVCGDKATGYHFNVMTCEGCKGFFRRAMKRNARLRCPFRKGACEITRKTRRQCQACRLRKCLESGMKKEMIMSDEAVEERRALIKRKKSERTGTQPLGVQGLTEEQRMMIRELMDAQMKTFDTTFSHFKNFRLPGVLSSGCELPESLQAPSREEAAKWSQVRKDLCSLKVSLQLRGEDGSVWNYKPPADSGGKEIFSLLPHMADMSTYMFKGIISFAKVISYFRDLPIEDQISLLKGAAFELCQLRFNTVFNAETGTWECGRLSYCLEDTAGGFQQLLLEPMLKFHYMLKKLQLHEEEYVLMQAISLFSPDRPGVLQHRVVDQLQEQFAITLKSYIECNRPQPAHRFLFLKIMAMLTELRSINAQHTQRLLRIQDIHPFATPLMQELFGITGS
Human liver HepG2 cells are transiently transfected with multiple reporter transcription units (MRTUs) in 6-well plates using FuGene 6 reagent (Roche; 3 ml FuGene/1 mg DNA). The MRTU constructs are regulated by a cis-regulating element (promoter). […] A major difference between the CIS and TRANS system is that in CIS activities of endogenous TFs are measured, whereas the TRANS assay evaluates changes in activities of exogenous, chimeric NR-Gal4 proteins. […] At the end of 24 hour incubation, total RNA was isolated using TriZol reagent (Invitrogen). The isolated RNA is then reverse-transcribed using oligo(dT) primer and Mo-MLV reverse transcriptase (Invitrogen) with DNAse I (Ambion) treatment for 30 min. The one-tenth of the produced cDNA was amplified by PCR using Taq DNA polymerase (Invitrogen) and two reporter sequence-specific primers. The PCR products were fluorescently labeled by primer extension with 6-arboxyfluorescein (6-FAM) 5'-labeled reporter sequence-specific primer (2 min at 95 C, 20 s at 68 C and 10 min at 72 C) and these products were digested with 5U of HpaI (New England Biolabs) for 2h at 37 C. The fragments were purified using Qiaquick PCR columns (Qiagen), analyzed on an ABI 3130xL genetic analyzer (Applied Biosystems) with peak positions identified by using a set of X-rhodamine (ROX)-labeled MapMarker1000 molecular weight standards (BioVentures). The raw capillary electrophoresis data was processed using Attagraph software (Attagene).
With `c1ccc(CNc2ncnc3c2ncn3C2CCCCO2)cc1` (stereo not given), the AC50 was 6.85 µM (active). As to `CC(C)[C@@H]1CC[C@@H](C)C[C@H]1O`, the result was inactive. For the compound `CCCCCCCCC(C)=O`, the outcome was inactive. Turning to `O=C(NCc1ncc(C(F)(F)F)cc1Cl)c1c(Cl)cccc1Cl`, the AC50 was 0.675 µM (active). As for `COc1ccccc1NC(=O)c1cc2ccccc2cc1O`, the AC50 was 1.23 µM (active).

For `FC(F)(F)C(F)(F)C(F)(F)C(F)(F)I`, the compound was classed as inactive.

For `CCCCN(C)C`, the compound was classed as inactive. Turning to `Clc1ccc(Nc2nnc(Cc3ccncc3)c3ccccc23)cc1`, the AC50 is 3.3 µM (active).

Regarding `CCCCCCCCCCCCCCCCCC[N+](C)(C)Cc1ccccc1`, the outcome was inactive. Still for that read-out and setting: as for `CC[N+](CC)(CC)Cc1ccccc1`, the entry is “inactive”.

For the compound `CC(=O)Nc1ccc(S(N)(=O)=O)cc1`, the outcome was inactive. In the case of `CCCCCCOC(=O)c1ccc(O)cc1`, the AC50 is 25.6 µM (active). Regarding `CCCCCCC(C)(C)C(=O)O`, the compound was called inactive. The same measure, in the same setting: as for `O=C(O)CCC(F)(F)C(F)(F)C(F)(F)C(F)(F)C(F)(F)C(F)(F)F`, the entry is “inactive”; as for `O=C(NO)c1ccccc1`, “inactive”. As to `CC1COCc2cc3c(cc21)C(C)(C)C(C)C3(C)C` (stereo not given), the AC50 is 2.14 µM (active).

In the case of `CCOC=C(C(=O)OCC)C(=O)OCC`, the compound was called inactive. `C=Cc1ccc(O)c(OC)c1`: the AC50 is 70.3 µM (active). Consider `Cc1ccccc1C(OCCN(C)C)c1ccccc1` (stereo not given), for which the compound was called inactive.

Turning to `C=CC(C)(CCC=C(C)C)OC(C)=O` (stereo not given), the AC50 is 29.5 µM (active). `CC1=CC(=O)c2ccccc2C1=O`: the AC50 is 7.29 µM (active). For `NNC(=O)CCCCC(=O)NN`, the call was inactive. On to `CN(C)c1ccc(C(=C2C=CC(=[N+](C)C)C=C2)c2ccccc2)cc1`, for which the AC50 is 3.02 µM (active). In the case of `C=CC(F)(F)C(F)(F)C(F)(F)C(F)(F)F`, the call was inactive. As to `CC1CNCC(C)O1` (stereo not given), the compound was called inactive. On the same count and under the same terms, the same measure for `O=C(c1cc(O)c(O)c(O)c1)c1ccc(O)c(O)c1O`: “inactive”. As to `CCC(C)c1ccccc1O` (stereo not given), the AC50 was 45.7 µM (active) and 24.8 µM (active). As for `Cc1[nH]nc2c1N=C(c1ccccc1Cl)c1cc([N+](=O)[O-])ccc1N2`, the result was inactive. Turning to `Oc1ccc(Cc2ccccc2O)cc1`, the result was inactive. Take `c1cnc2c(c1)ccc1cccnc12`: the compound was called inactive and the AC50 is 26.4 µM (active).

In the case of `COc1ccc(C#N)cc1`, the outcome was inactive. Same read-out and setting: as for `CN(CCO)S(=O)(=O)C(F)(F)C(F)(F)C(F)(F)C(F)(F)C(F)(F)C(F)(F)C(F)(F)C(F)(F)F`, the entry is “inactive”.

Turning to `O=S(=O)(c1ccc(OCc2ccccc2)cc1)c1ccccc1O`, the half-maximal activity concentration (AC50) is 3.73 µM (active).

As for `Cc1cccc2c1ccc1ccccc12`, the AC50 was 11.2 µM (active). For the compound `CCOC(OCC)C(=O)c1ccccc1`, the AC50 is 16.7 µM (active). With `Cc1cc(C(C)(C)C)c(O)c(C(C)(C)C)c1`, the AC50 was 27.3 µM (active) and the outcome was inactive. As to `CCCCCCCCCCCC`, the result was inactive. For `CCN(CCC#N)c1ccccc1`, the AC50 is 38.1 µM (active).
